One assay concerns the target Casein kinase I isoform alpha (Homo sapiens) (UniProt P48729). The conditions noted are these: at 0.1 µM.
Chain of Casein kinase I isoform alpha (Homo sapiens) (P48729 2-337 limits assumed): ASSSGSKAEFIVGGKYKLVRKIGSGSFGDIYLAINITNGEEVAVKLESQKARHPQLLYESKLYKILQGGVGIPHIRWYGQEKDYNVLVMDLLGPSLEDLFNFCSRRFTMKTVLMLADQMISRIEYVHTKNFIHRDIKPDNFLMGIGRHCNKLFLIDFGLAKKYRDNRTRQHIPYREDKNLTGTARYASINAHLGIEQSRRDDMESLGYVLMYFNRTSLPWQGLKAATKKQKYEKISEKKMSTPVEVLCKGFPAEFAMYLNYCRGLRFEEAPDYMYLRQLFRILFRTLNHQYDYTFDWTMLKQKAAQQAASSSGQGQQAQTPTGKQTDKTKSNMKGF
`CS(=O)(=O)CCNCc1cc(-c2cc3c(Nc4ccc(OCc5cccc(F)c5)c(Cl)c4)ncnc3s2)cs1`: the inhibition (usually the relative decrease from the control value, in per cent) is 6.3%.
Turning to `Fc1ccc(-c2c(-c3ccncc3)nc3n2CCS3)cc1`, the inhibition came out at 2.51%.
As for `Cc1ccc(NC(=O)c2ccoc2)cc1-c1ccc(C(=O)NCC2CC2)cc1`, the inhibition stood at 1.36%.
Turning to `NS(=O)(=O)c1ccc(N/N=C2\C(=O)Nc3ccc(-c4cnco4)cc32)cc1`, the inhibition worked out at 0.46%.
With `O=C(Nc1n[nH]c2cc(-c3cc(F)ccc3F)ccc12)C1CC1`, the inhibition came to 0.79%.
Regarding `Nc1nccc(-c2c(-c3ccc(F)cc3)ncn2C2CCC(O)CC2)n1` (configuration not stated), the inhibition is 62.4%.
Still for that read-out and setting: in the case of `C[C@@H](Oc1cc(-n2cnc3ccc(OC4CCN(C)CC4)cc32)sc1C(N)=O)c1ccccc1Cl` it was 4.09%; in that of `CCS(=O)(=O)c1ccc(OC)c(Nc2ncc(-c3cccc(-c4ccccc4F)c3)o2)c1`, -0.76%; in that of `O=C1Nc2ccc(I)cc2C1=Cc1cc(Br)c(O)c(Br)c1`, 5.08%.
With `COc1cccc(/C=N/Nc2ncnc3c2cnn3-c2cccc(OC)c2)c1`, the inhibition stood at 3.37%.
`COc1cc2ncn(-c3cc(OCc4cccs4)c(C(N)=O)s3)c2cc1OC`: the inhibition was found to be 2%.
Take `NC(=O)c1ccc(Oc2nccc(-c3c(-c4ccc(F)cc4)ncn3C3CCNCC3)n2)cc1`: the inhibition came to 5.63%.
For the compound `CN(C)CCCNc1nccc(-c2c(-c3ccc(F)cc3)nn3cc(C(F)(F)F)ccc23)n1`, the inhibition came to 1.35%.
For `O=C1NC(=O)C(c2cccc(Cl)c2)=C1Nc1ccc(Cl)c(C(=O)O)c1`, the inhibition worked out at 1.07%.
Regarding `NC(=O)Cc1ccccc1Oc1nccc(-c2c(-c3ccc(F)cc3)ncn2C2CCNCC2)n1`, the inhibition was 9.09%.
In the case of `Fc1ccc(-c2ncn(C3CCNCC3)c2-c2ccnc(Oc3ccc(F)c(F)c3)n2)cc1`, the inhibition came to 4.09%.
Take `O=C(Nc1n[nH]c2cc(-c3ccccc3)ccc12)C1CC1`: the inhibition is 3.51%.
Turning to `Cc1nnc(-c2ccc(C)c(-c3ccc(C(=O)NCc4ccc(Cl)cc4)cc3)c2)o1`, the inhibition turned out to be 2.79%.

For a further assay the target is unchanged. Particulars: at 1 µM.
`COc1ccc2ncn(-c3cc(O[C@H](C)c4ccccc4Cl)c(C(N)=O)s3)c2c1`: the inhibition came to 2.16%.
Turning to `C#Cc1cccc(Nc2ncnc3ccc(OCCCCNCCS(C)(=O)=O)cc23)c1`, the inhibition amounted to 7.93%.
Still for that read-out and setting: the figure for `NS(=O)(=O)c1ccc(Nc2cc(-c3ccc(O)c(F)c3)n[nH]2)cc1` is 4.49%; for `C[C@@H](Oc1cc(-n2cnc3ccc(OCC4CCN(C)CC4)cc32)sc1C(N)=O)c1ccccc1Cl` it is 6.37%; for `Fc1ccc(-c2ncn(CCCN3CCOCC3)c2-c2ccncc2)cc1` it is 5.39%.
Take `NS(=O)(=O)c1ccc(N/N=C2\C(=O)Nc3ccc(C(=O)NCCCn4ccnc4)cc32)cc1`: the inhibition came out at 6.05%.
The same measure, in the same setting: in the case of `COc1ccc2cc(-c3c(-c4ccncc4)nc(-c4ccc(S(C)(=O)=O)cc4C)n3C)ccc2c1` it was 4%; in that of `Clc1ccc(CNc2nccc(-c3cnn4ncccc34)n2)cc1`, 16.9%; in that of `COC(=O)Nc1nc2ccc(Sc3ccc(NC(=O)Nc4cc(C(F)(F)F)ccc4F)cc3)cc2[nH]1`, 1.98%.
`Fc1ccc(-c2ncn(C3CCNCC3)c2-c2ccnc(Oc3ccc4c(c3)OCO4)n2)cc1`: the inhibition turned out to be 31%.
For `Cc1ccc(C(=O)NC(C)C)cc1-c1ccc(C(=O)NCC2CC2)cc1`, the inhibition is -5.5%.
For the compound `CCS(=O)(=O)c1ccc(OC)c(Nc2ncc(-c3ccccc3Cl)o2)c1`, the inhibition was found to be 3.37%.
Same read-out and setting: in the case of `NC(=O)c1cc(-c2ccncc2)cc(-c2ccccc2)c1N` it was 7.76%.
On the same count and under the same terms, the figure for `c1ccc(-c2n[nH]cc2-c2ccnc(-c3ccc(OCCN4CCOCC4)cc3)c2)nc1` is 1.39%; for `Cc1ccc(C(=O)NC2CCC2)cc1-c1ccc(C(=O)NCC2CC2)cc1` it is 6.49%.
In the case of `CN(c1ccc(NC(=O)Nc2c(Cl)cccc2Cl)cc1)c1ccnc(Nc2cccc(CS(C)(=O)=O)c2)n1`, the inhibition worked out at 1.15%.
With `CS(=O)(=O)CCNCc1cc(-c2cc3c(Nc4ccc(OCc5cccc(F)c5)c(Cl)c4)ncnc3s2)cs1`, the inhibition came to 8.73%.
As for `Fc1ccc(-c2c(-c3ccncc3)nc3n2CCS3)cc1`, the inhibition stood at 4.21%.
As for `Cc1ccc(NC(=O)c2ccoc2)cc1-c1ccc(C(=O)NCC2CC2)cc1`, the inhibition was found to be 1.47%.
`NS(=O)(=O)c1ccc(N/N=C2\C(=O)Nc3ccc(-c4cnco4)cc32)cc1`: the inhibition amounted to 3.06%.
As for `O=C(Nc1n[nH]c2cc(-c3cc(F)ccc3F)ccc12)C1CC1`, the inhibition stood at 1.31%.
Same read-out and setting: the figure for `Nc1nccc(-c2c(-c3ccc(F)cc3)ncn2C2CCC(O)CC2)n1` (configuration not stated) is 90.1%; for `C[C@@H](Oc1cc(-n2cnc3ccc(OC4CCN(C)CC4)cc32)sc1C(N)=O)c1ccccc1Cl` it is 6.16%; for `CCS(=O)(=O)c1ccc(OC)c(Nc2ncc(-c3cccc(-c4ccccc4F)c3)o2)c1` it is 4.53%.
For the compound `O=C1Nc2ccc(I)cc2C1=Cc1cc(Br)c(O)c(Br)c1`, the inhibition stood at 6.76%.
The same measure, in the same setting: in the case of `COc1cccc(/C=N/Nc2ncnc3c2cnn3-c2cccc(OC)c2)c1` it was 6.05%.
For the compound `COc1cc2ncn(-c3cc(OCc4cccs4)c(C(N)=O)s3)c2cc1OC`, the inhibition amounted to 3.36%.
As to `NC(=O)c1ccc(Oc2nccc(-c3c(-c4ccc(F)cc4)ncn3C3CCNCC3)n2)cc1`, the inhibition amounted to 30.3%.
As for `CN(C)CCCNc1nccc(-c2c(-c3ccc(F)cc3)nn3cc(C(F)(F)F)ccc23)n1`, the inhibition was determined as 14.8%.
Take `O=C1NC(=O)C(c2cccc(Cl)c2)=C1Nc1ccc(Cl)c(C(=O)O)c1`: the inhibition was 2.57%.
The same measure, in the same setting: in the case of `NC(=O)Cc1ccccc1Oc1nccc(-c2c(-c3ccc(F)cc3)ncn2C2CCNCC2)n1` it was 12.9%.
Consider `Fc1ccc(-c2ncn(C3CCNCC3)c2-c2ccnc(Oc3ccc(F)c(F)c3)n2)cc1`, for which the inhibition is 15.4%.
With `O=C(Nc1n[nH]c2cc(-c3ccccc3)ccc12)C1CC1`, the inhibition came to 5.68%.
Turning to `Cc1nnc(-c2ccc(C)c(-c3ccc(C(=O)NCc4ccc(Cl)cc4)cc3)c2)o1`, the inhibition amounted to 4.63%.

The record behind these values is ChEMBL document CHEMBL1961873, “Compounds: GSK PKIS; Assays: Nanosyn kinase panel” (2012).
